Experimental data published in PubChem BioAssay AID1159580 (chemical genetic matrix, 2015).
Among all 5,500 compounds or so, about 2,000 (36%) were called active. Not shown: some 18% with an inconclusive outcome. The list shows a part of the results. Unmarked numbers belong to inactive results. Cut-off read from the data, not from the text of the source: active = normalized growth mostly below about 0.91 (no sharp cut-off); inconclusive = no clear call, values can overlap the other calls; inactive = mostly above about 0.92.

Assay: chemical genetic growth profiling, strain panel (AID 1159580);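 note: tested at 20 µM; growth read once vehicle control cultures reached saturation at 30 °C; 1 = growth at the plate median or of vehicle wells; lower values mean less growth of the strain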
Conditions: growth OD

CCOC(=O)c1c(C)cc(OC)cc1O
normalized growth (S. cerevisiae deletion strains, locus YJR075W, strain HOC1, active compounds read low): 0.936 | normalized growth (S. cerevisiae deletion strains, locus YKL009W, strain mrt4, active compounds read low): 0.939 | normalized growth (S. cerevisiae deletion strains, locus YKL068W, active compounds read low): 0.956 | normalized growth (S. cerevisiae deletion strains, locus YKL085W, strain MDH1 (second series), active compounds read low): 0.946 | normalized growth (S. cerevisiae deletion strains, locus YKL085W, strain MDH1, active compounds read low): 0.946 | normalized growth (S. cerevisiae deletion strains, locus YKL160W, strain elf1, active compounds read low): 0.976 | normalized growth (S. cerevisiae deletion strains, locus YKL190W, strain CNB1, active compounds read low): 0.996 | normalized growth (S. cerevisiae deletion strains, locus YKR001C, strain vps1, active compounds read low): 0.842 (active) | normalized growth (S. cerevisiae deletion strains, locus YKR026C, strain gcn3, active compounds read low): 0.951 | normalized growth (S. cerevisiae deletion strains, locus YKR091W, strain srl3, active compounds read low): 0.971 | normalized growth (S. cerevisiae deletion strains, locus YLL001W, strain dnm1, active compounds read low): 0.962 | normalized growth (S. cerevisiae deletion strains, locus YLL026W, active compounds read low): 0.965 | normalized growth (S. cerevisiae deletion strains, locus YLL041C, strain sdh2, active compounds read low): 0.96 | normalized growth (S. cerevisiae deletion strains, locus YLR027C, strain aat2, active compounds read low): 0.963 | normalized growth (S. cerevisiae deletion strains, locus YLR039C, strain RIC1, active compounds read low): 0.872 | normalized growth (S. cerevisiae deletion strains, locus YLR058C, strain SHM2, active compounds read low): 0.993 | normalized growth (S. cerevisiae deletion strains, locus YLR102C, strain apc9, active compounds read low): 0.946 | normalized growth (S. cerevisiae deletion strains, locus YLR113W, strain HOG1, active compounds read low): 0.835 (active) | normalized growth (S. cerevisiae deletion strains, locus YLR221C, strain rsa3, active compounds read low): 0.949 | normalized growth (S. cerevisiae deletion strains, locus YLR258W, strain gsy2, active compounds read low): 0.964 | normalized growth (S. cerevisiae deletion strains, locus YLR262C, strain YPT6 (second series), active compounds read low): 0.731 (active) | normalized growth (S. cerevisiae deletion strains, locus YLR262C, strain YPT6, active compounds read low): 0.928 | normalized growth (S. cerevisiae deletion strains, locus YLR268W, strain sec22, active compounds read low): 0.958 | normalized growth (S. cerevisiae deletion strains, locus YLR320W, strain mms22, active compounds read low): 0.859 (active) | normalized growth (S. cerevisiae deletion strains, locus YLR330W, strain CHS5, active compounds read low): 1.01 | normalized growth (S. cerevisiae deletion strains, locus YLR342W, strain FKS1 (second series), active compounds read low): 0.971 | normalized growth (S. cerevisiae deletion strains, locus YLR342W, strain FKS1, active compounds read low): 0.984 | normalized growth (S. cerevisiae deletion strains, locus YLR357W, strain rsc2, active compounds read low): 0.969 | normalized growth (S. cerevisiae deletion strains, locus YLR370C, strain arc18, active compounds read low): 0.981 | normalized growth (S. cerevisiae deletion strains, locus YLR371W, strain rom2, active compounds read low): 0.962 | normalized growth (S. cerevisiae deletion strains, locus YLR384C, strain iki3, active compounds read low): 0.972 | normalized growth (S. cerevisiae deletion strains, locus YLR418C, strain cdc73, active compounds read low): 0.891 | normalized growth (S. cerevisiae deletion strains, locus YML016C, strain PPZ1, active compounds read low): 0.988 | normalized growth (S. cerevisiae deletion strains, locus YML032C, strain rad52, active compounds read low): 0.91 | normalized growth (S. cerevisiae deletion strains, locus YML120C, strain ndi1, active compounds read low): 0.972 | normalized growth (S. cerevisiae deletion strains, locus YML124C, strain tub3, active compounds read low): 0.947 | normalized growth (S. cerevisiae deletion strains, locus YMR058W, strain fet3, active compounds read low): 0.968 | normalized growth (S. cerevisiae deletion strains, locus YMR078C, strain ctf18, active compounds read low): 0.926 | normalized growth (S. cerevisiae deletion strains, locus YMR125W, strain sto1, active compounds read low): 1 | normalized growth (S. cerevisiae deletion strains, locus YMR129W, active compounds read low): 0.977 | normalized growth (S. cerevisiae deletion strains, locus YMR205C, strain PFK2, active compounds read low): 0.887 | normalized growth (S. cerevisiae deletion strains, locus YMR223W, strain ubp8, active compounds read low): 0.924 | normalized growth (S. cerevisiae deletion strains, locus YMR231W, strain pep5, active compounds read low): 0.985 | normalized growth (S. cerevisiae deletion strains, locus YMR263W, strain SAP30, active compounds read low): 0.985 | normalized growth (S. cerevisiae deletion strains, locus YMR307W, strain GAS1, active compounds read low): 0.996 | normalized growth (S. cerevisiae deletion strains, locus YNL067W, strain RPL9B, active compounds read low): 0.99 | normalized growth (S. cerevisiae deletion strains, locus YNL071W, strain lat1, active compounds read low): 0.795 (active) | normalized growth (S. cerevisiae deletion strains, locus YNL128W, strain TEP1, active compounds read low): 1.01 | normalized growth (S. cerevisiae deletion strains, locus YNL153C, strain GIM3, active compounds read low): 0.989 | normalized growth (S. cerevisiae deletion strains, locus YNL183C, strain NPR1, active compounds read low): 0.872 | normalized growth (S. cerevisiae deletion strains, locus YNL209W, strain ssb2, active compounds read low): 0.992 | normalized growth (S. cerevisiae deletion strains, locus YNL233W, strain BNI4, active compounds read low): 0.98 | normalized growth (S. cerevisiae deletion strains, locus YNL248C, strain rpa49, active compounds read low): 0.936 | normalized growth (S. cerevisiae deletion strains, locus YNL250W, strain rad50, active compounds read low): 0.963 | normalized growth (S. cerevisiae deletion strains, locus YNL271C, strain bni1, active compounds read low): 0.949 | normalized growth (S. cerevisiae deletion strains, locus YNL298W, strain CLA4, active compounds read low): 0.965 | normalized growth (S. cerevisiae deletion strains, locus YNL307C, strain MCK1, active compounds read low): 0.734 (active) | normalized growth (S. cerevisiae deletion strains, locus YNL322C, strain KRE1 (second series), active compounds read low): 0.952 | normalized growth (S. cerevisiae deletion strains, locus YNL322C, strain KRE1, active compounds read low): 0.989 | normalized growth (S. cerevisiae deletion strains, locus YNR049C, strain mso1, active compounds read low): 0.967 | normalized growth (S. cerevisiae deletion strains, locus YNR052C, strain pop2, active compounds read low): 0.976 | normalized growth (S. cerevisiae deletion strains, locus YOL006C, strain TOP1, active compounds read low): 0.77 | normalized growth (S. cerevisiae deletion strains, locus YOL012C, strain htz1): 0.775 | normalized growth (S. cerevisiae deletion strains, locus YOL147C, strain pex11, active compounds read low): 0.947 | normalized growth (S. cerevisiae deletion strains, locus YOR001W, strain rrp6, active compounds read low): 0.974 | normalized growth (S. cerevisiae deletion strains, locus YOR061W, strain CKA2, active compounds read low): 1 | normalized growth (S. cerevisiae deletion strains, locus YOR069W, strain VPS5, active compounds read low): 0.989 | normalized growth (S. cerevisiae deletion strains, locus YOR070C, strain gyp1, active compounds read low): 0.963 | normalized growth (S. cerevisiae deletion strains, locus YOR080W, strain dia2, active compounds read low): 0.997 | normalized growth (S. cerevisiae deletion strains, locus YOR083W, strain WHI5, active compounds read low): 0.955 | normalized growth (S. cerevisiae deletion strains, locus YOR106W, strain vam3, active compounds read low): 0.936 | normalized growth (S. cerevisiae deletion strains, locus YOR136W, strain idh2, active compounds read low): 0.955 | normalized growth (S. cerevisiae deletion strains, locus YOR144C, strain elg1, active compounds read low): 0.957 | normalized growth (S. cerevisiae deletion strains, locus YOR184W, strain ser1, active compounds read low): 0.808 (active) | normalized growth (S. cerevisiae deletion strains, locus YOR231W, strain MKK1, active compounds read low): 0.924 | normalized growth (S. cerevisiae deletion strains, locus YOR265W, strain rbl2, active compounds read low): 0.962 | normalized growth (S. cerevisiae deletion strains, locus YOR270C, strain vph1, active compounds read low): 0.727 (active) | normalized growth (S. cerevisiae deletion strains, locus YOR290C, strain snf2, active compounds read low): 0.929 | normalized growth (S. cerevisiae deletion strains, locus YOR316C, strain cot1, active compounds read low): 0.964 | normalized growth (S. cerevisiae deletion strains, locus YPL051W, strain arl3, active compounds read low): 0.96 | normalized growth (S. cerevisiae deletion strains, locus YPL055C, strain LGE1, active compounds read low): 0.972 | normalized growth (S. cerevisiae deletion strains, locus YPL078C, strain atp4, active compounds read low): 0.932 | normalized growth (S. cerevisiae deletion strains, locus YPL106C, strain sse1, active compounds read low): 1.02 | normalized growth (S. cerevisiae deletion strains, locus YPL240C, strain hsp82, active compounds read low): 0.987 | normalized growth (S. cerevisiae deletion strains, locus YPL241C, strain CIN2, active compounds read low): 0.991 | normalized growth (S. cerevisiae deletion strains, locus YPL256C, strain CLN2, active compounds read low): 0.866 | normalized growth (S. cerevisiae deletion strains, locus YPR119W, strain clb2, active compounds read low): 0.933 | normalized growth (S. cerevisiae deletion strains, locus YPR141C, strain kar3, active compounds read low): 0.946 | normalized growth (S. cerevisiae deletion strains, locus YPR163C, strain tif3, active compounds read low): 0.957 | normalized growth (S. cerevisiae deletion strains, locus YPR167C, strain met16, active compounds read low): 0.96 | normalized growth (S. cerevisiae deletion strains, strain wtn01, active compounds read low): 0.928 | normalized growth (S. cerevisiae strains, strain wild type, active compounds read low): 0.978
